From PubChem BioAssay
VP16 counter: inhibits Gal4-VP16 luciferase reporter, ROR gamma counter-screen; Drosophila S2 Gal4-VP16 UAS-luciferase, luminescence, 20 h; Potency, µM (highest dose often 53.6 µM), for inactives: at the top dose activity, negative = inhibition, hits mostly inhibitors; 3.5% of 310,000 active; AID 2546;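 further: Gal4-VP16 expression switched on by copper sulfate through the metallothionein promoter; potency means the concentration at half of the fitted maximal effect; nearly all actives have a fitted effect of over 50% in size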
TSHR antag: human thyrotropin receptor antagonism. TSHR-expressing cells, TSH-stimulated cAMP HTRF, 2 h; active compounds read low. 0.2% of 330,000 active. activity change, negative = inhibition, % at 11.5 µM. P16473;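 active means activity change below a set negative limit, meaning inhibition stronger than a set level, cut at about -70% in these data; inconclusive means activity change between two set negative limits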
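TSHR-expressing cells, 200/well, pre-treated with compound, then stimulated with EC80 TSH (4nM final) for 2 hours at 37 deg C. cAMP measured by competitive HTRF: anti-cAMP cryptate antibody in lysis buffer plus cAMP-d2, read after 30 minutes at room temperature.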
RORg inh: inhibitors of mouse ROR gamma transcriptional activity | Drosophila S2 Gal4-RORgamma UAS-luciferase reporter, 20 h | Potency, µM (titrated, usually from 53.6 µM), for the others: at the highest dose activity change, negative = inhibition, hits mostly inhibitors | 5.4% of 310,000 active | P51450; further: potency means the concentration at half of the fitted maximal effect; nearly all actives have a fitted effect of over 60% in size
Target sequence (P51450 whole entry, looked up, the tested form may be a part): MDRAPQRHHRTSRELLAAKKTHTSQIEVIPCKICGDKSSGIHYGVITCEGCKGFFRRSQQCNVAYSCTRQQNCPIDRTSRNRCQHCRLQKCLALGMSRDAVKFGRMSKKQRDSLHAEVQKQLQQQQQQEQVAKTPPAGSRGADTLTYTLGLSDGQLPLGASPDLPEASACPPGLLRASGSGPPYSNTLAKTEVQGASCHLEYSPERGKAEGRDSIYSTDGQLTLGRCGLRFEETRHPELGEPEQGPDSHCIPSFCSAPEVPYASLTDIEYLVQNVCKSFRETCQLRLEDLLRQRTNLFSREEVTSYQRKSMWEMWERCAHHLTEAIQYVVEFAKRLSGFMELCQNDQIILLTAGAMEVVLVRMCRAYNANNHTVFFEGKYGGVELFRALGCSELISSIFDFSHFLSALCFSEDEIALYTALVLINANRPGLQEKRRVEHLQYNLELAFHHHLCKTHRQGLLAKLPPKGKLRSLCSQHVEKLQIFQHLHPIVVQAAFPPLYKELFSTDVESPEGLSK
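A Gal4/UAS one-hybrid system in insect cells: metallothionein-promoter Gal4–ROR gamma fusion plus Photinus luciferase reporter. Copper sulfate 700 uM final, 20 hr ambient incubation, luminescent detection after 10 min with reagent.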
ELG1 repair inh: ELG1-dependent DNA repair inhibition. HEK293T ELG1-luciferase reporter, luminescence, 16 h; DNA damage induced by 5-fluorouridine. Potency, µM (doses to about 46.1 µM), without a hit: at the highest dose activity change, negative = inhibition, usual class: inhibitors. 2.3% of 330,000 active; further: potency means the concentration at half of the fitted maximal effect; nearly all actives have a fitted effect of over 55% in size
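Reporter activity after DNA damage by 5-fluorouridine is monitored. Compound-treated cells incubate 16 hr at 37 °C, then ONE-Glo is added for 30 min before luminescence reading.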
B2AR arrestin: agonists driving beta-arrestin recruitment to human beta2-adrenergic receptor; P07550; beta-arrestin recruitment to beta2AR, cell-based reporter; Potency, µM (highest dose often 46.1 µM), for inactives: at the highest dose activation, actives largely listed as activators; 0.02% of 330,000 active; AID 492947;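 further: potency means the concentration at half of the fitted maximal effect; 0% = DMSO controls and full agonism = EC100 isoproterenol or metaproterenol; nearly all actives have a fitted effect of over 65% in size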
* = called active by the depositor; ? = inconclusive; · = not tested or not shown; [ ] = another dose, or the depositor's remark. This is a sample that favours compounds with a hit; in the whole collection about 7.5% have one here. Unless noted, the call rests on the fitted dose curve; in most records, active means well fitted curve in the direction sought with a large enough effect; inconclusive means small, poorly fitted or top-dose-only effect, or another doubt; inactive means no such curve, though single readings can be large; an effect the other way counts as inactive or inconclusive. Unless noted, on the % scale 0 is the no-effect control and ±100 the full control effect.

SMILES	VP16 counter	TSHR antag	RORg inh	ELG1 repair inh	B2AR arrestin
O=S(=O)(c1ccccc1)N1CCC2(CCN(Cc3ccncc3)CC2)CC1	1%	·	0%	·	·
CN(c1ccccc1)S(=O)(=O)c1cccc(C(=O)Nc2cccc(C(=O)NC3CC3)c2)c1	·	-27	·	?	0%
Cc1ccc(C)c(-n2cc(CNCCc3cnccn3)c(-c3ccccc3)n2)c1	-6%	23	-10%	-3%	0%
CCN1C/C(=C/c2cccc([N+](=O)[O-])c2)C(=O)/C(=C/c2cccc([N+](=O)[O-])c2)C1	3.5µM*	1	4µM*	2.6µM*	-2%
Cc1nn(Cc2cccc(C(=O)NC34CC5CC(CC(C5)C3)C4)c2)c(C)c1Br	3%	-5	?	23µM*	0%
S=C1NC(C23CC4CC(CC(C4)C2)C3)=CC(c2ccc3c(c2)OCO3)N1 (centres undefined)	?	4	0.71µM*	-21%	0%
C[C@@H](C(=O)Nc1ccc2ccccc2c1)[C@H]1C[C@]1(C)[C@H](NC(=O)c1cccnc1)c1ccccc1	?	-10	?	18µM*	-1%
NC(=O)c1cccnc1Oc1ccc(Cl)cc1	8%	10	1%	4%	0%
Cc1ccc(-n2ncc3c(NNC(=O)c4ccco4)ncnc32)c(C)c1	?	-3	11µM*	0%	-1%
O=C1C(c2ccnc3ccccc23)=C(O)c2ccccc21	?	-5	5µM*	?	0%
CCOC(=O)C1(Cc2cccc(OC)c2)CCCN(Cc2nccn2CC)C1 (centres undefined)	?	-2	3.5µM*	-13%	0%
COc1ccc(-n2nc(C(=O)NCC(=O)NC3CCCCCC3)c3ccccc3c2=O)cc1OC	4%	7	10%	18µM*	0%
NCCO	8%	·	-30%	·	·
Cc1ccc(-c2nc3n(n2)Cc2ccccc2-3)cc1	10µM*	-9	?	?	0%
Cc1ccc2nc(NC(=O)C3CCCN(S(=O)(=O)c4cccc5nonc45)C3)sc2c1 (centres undefined)	-3%	1	?	7.3µM*	0%
Cc1cccc(-n2cc[nH]c2=S)c1	?	18	7.9µM*	35%	0%
COc1cc(C[C@H](C)[C@H](C)Cc2ccc3c(c2)OCO3)ccc1O	-12%	-14	-31%	15%	-2%
COc1ccc(C2=Nn3c(nnc3-c3ccccc3O)SC2)c(OC)c1	1%	·	-11%	·	·
N#CCSc1nnc(COc2cccc3ccccc23)n1-c1ccccc1	?	2	?	21µM*	-1%
CCOc1ccc(C(=O)Nc2nnc(NC(=S)Nc3ccccc3)s2)cc1	1.6µM*	-4	0.35µM*	25%	0%
COc1ccc(NC(=S)N/N=C2\CC(C)(C)Oc3ccc(OC)cc32)cc1	2µM*	-7	1.4µM*	-3%	0%
CC(=O)OCC(NC(=O)C(CCCCNC(=O)OCc1ccccc1)NC(=O)OC(C)(C)C)C1OC(n2cc(F)c(=O)[nH]c2=O)C(OC(C)=O)C1OC(C)=O (centres undefined)	12%	·	23%	·	·
COc1ccc(OC)c(C2C=C(C34CC5CC(CC(C5)C3)C4)NC(=S)N2)c1 (centres undefined)	3.2µM*	-17	3.2µM*	?	0%
O=C(O)c1ccc(C[n+]2c(-c3ccccc3)csc2Nc2ccccc2)cc1	-17%	1	5.6µM*	14%	-1%
Cc1ccc(OC(C)C(=O)Nc2ccccc2C(=O)N2CCN(C)CC2)cc1 (centres undefined)	·	-8	·	4%	0%
SMILES	VP16 counter	TSHR antag	RORg inh	ELG1 repair inh	B2AR arrestin
CNC(=S)Nc1cccc([N+](=O)[O-])c1	6%	-5	3%	-4%	0%
COc1ccc(N2CC(C(=O)NCCC3=CCCCC3)CC2=O)c(OC)c1 (centres undefined)	·	-4	·	11%	0%
CC(C)n1c(-c2cccnc2)nc2cnccc21	3%	-8	-7%	13µM*	0%
Cn1c(Cl)c(/C=N/OC(=O)c2ccc(Cl)cc2)c2ccccc21	-4%	10	-21%	10%	0%
CC(=O)Oc1ccc(C23CC4CC(CC(C4)C2)C3)cc1C(=O)O	-4%	-24	18%	0%	0%
CCC(NC(C)C)C(O)c1ccc(O)c(O)c1 (centres undefined)	-13%	-17	2%	10%	3.2µM*
Nc1ccc2oc(=O)ccc2c1I	-9%	·	7%	·	·
C=CC[C@@H](CC(=O)N[C@@H](CO)Cc1ccccc1)C(=O)N[C@@H](COC(=O)[C@@H](CC=C)Cc1ccc(F)cc1)Cc1c[nH]c2ccccc12	·	-33	·	1%	0%
CC(Sc1nnc(N)s1)C(=O)Nc1ccc2c(c1)OCO2 (centres undefined)	·	5	·	4%	-1%
C=C1CSc2nc(=O)c3c4c(sc3n21)CCC4	-9%	7	-1%	21µM*	0%
O=C(O)CCN(CC(=O)c1ccc(Cl)cc1)S(=O)(=O)c1ccc([N+](=O)[O-])cc1	·	8	·	7%	0%
Cc1ccc(NS(=O)(=O)c2cccc(C(=O)N/N=C/c3c(C)nn(-c4ccccc4)c3N3CCCC3)c2)c(C)c1	-5%	2	20%	?	0%
S=C(NCCc1ccccn1)Nc1ccc(Cl)c(Cl)c1	7.1µM*	-9	5.6µM*	8%	0%
Cc1ccc2nc(/C(C#N)=C\c3cc(O)ccc3[N+](=O)[O-])[nH]c2c1	3%	-2	25%	12%	-1%
COc1cc(C=O)ccc1OCCCOc1ccc([N+](=O)[O-])cc1	-12%	1	-1%	-14%	0%
O=S(=O)(CC(CN1CCOCC1)N1CCOCC1)c1ccccc1 (centres undefined)	13%	-1	-12%	-4%	0%
Fc1ccc(/C=C2\CCCC3=C2NC(=S)NC3c2ccc(F)cc2)cc1 (centres undefined)	?	5	8.9µM*	9%	-4%
Cc1ccc(NC2Nc3cc(C)nn3S2)c(C)c1 (centres undefined)	?	-4	3.5µM*	?	0%
O=S(=O)(c1ccccc1)N1CCC(O)(CSc2ccccc2)CC1	-1%	-18	19%	8.2µM*	0%
CCC(=O)NC(c1ccc(C)cc1)c1ccc2cccnc2c1O (centres undefined)	2.8µM*	-19	2.2µM*	?	11%
COC(=O)/C(C#N)=C/c1c(-c2ccccc2)nc2n1CCS2	8%	2	9%	24%	4%
CC1=NN(C(=O)c2nn(C)cc2Br)C(O)(C(F)(F)F)C1 (centres undefined)	11µM*	-2	4µM*	-10%	0%
C=CCO/N=C(/CCC)C1=C(N)CC(C)(C)CC1=O	-6%	11	0%	-5%	0%
COc1ccc(-c2cc(C(=O)Nc3c(C)n(C)n(-c4ccccc4)c3=O)c3ccccc3n2)cc1OC	-11%	0	3%	7.3µM*	-1%
